JMJD2A Tudor: JMJD2A Tudor domain (human) inhibition; O75164; AlphaScreen JMJD2A-Tudor / H3K4me3 peptide binding; Potency, µM (doses to about 114 µM), for the others: at the top dose activity change, negative = inhibition, usual class: inhibitors; 4.4% of 390,000 active; AID 504339; note: potency is the fitted concentration of half-maximal effect; % is set by controls: 0 for no effect and ±100 for the full control effect; nearly all actives have a fitted effect of over 50% in size
PI5P4K alpha inh: blocks human PI5P4K alpha kinase activity | P48426 | PI5P4Kalpha enzyme, ADP-Glo luminescence, 60 min; stronger effect = lower value | max response, % | 1.2% of 330,000 active | AID 652105; active = max response of -50% or lower; inconclusive = between -30% and -50%; inactive = -30% or higher; note: value at the top dose of about 77 µM; % is set by controls: 0 for no effect and ±100 for the full control effect
Target sequence (P48426 whole entry, looked up): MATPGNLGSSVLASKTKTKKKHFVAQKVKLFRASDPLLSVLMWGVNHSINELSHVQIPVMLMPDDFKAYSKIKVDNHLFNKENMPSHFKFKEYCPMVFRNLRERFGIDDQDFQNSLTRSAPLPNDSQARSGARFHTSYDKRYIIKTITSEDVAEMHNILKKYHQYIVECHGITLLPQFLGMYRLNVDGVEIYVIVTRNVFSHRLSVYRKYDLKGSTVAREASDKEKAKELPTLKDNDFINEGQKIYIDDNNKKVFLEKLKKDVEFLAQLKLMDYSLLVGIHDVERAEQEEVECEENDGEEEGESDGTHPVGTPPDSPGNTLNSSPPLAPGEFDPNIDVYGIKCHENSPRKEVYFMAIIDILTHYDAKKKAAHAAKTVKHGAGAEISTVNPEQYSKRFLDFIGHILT
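Enzyme plus substrate dispensed, test compounds pinned in, then ATP (5 microM final) added. After 60 min at RT, ADP-Glo reagent 1 for 45 min and reagent 2 for 30 min preceded luminescence imaging.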
HP1b binding inh: inhibitors of HP1-beta chromodomain binding to methylated histone tails | P83916 | AlphaScreen HP1-beta / biotin-H3K9me3 peptide binding | Potency, µM (series often up to 114 µM), without a hit: at the highest dose activity change, negative = inhibition, hits mostly inhibitors | 0.56% of 390,000 active | AID 540317; note: potency is the fitted concentration of half-maximal effect; nearly all actives have a fitted effect of over 70% in size
Target sequence (P83916 whole entry, looked up): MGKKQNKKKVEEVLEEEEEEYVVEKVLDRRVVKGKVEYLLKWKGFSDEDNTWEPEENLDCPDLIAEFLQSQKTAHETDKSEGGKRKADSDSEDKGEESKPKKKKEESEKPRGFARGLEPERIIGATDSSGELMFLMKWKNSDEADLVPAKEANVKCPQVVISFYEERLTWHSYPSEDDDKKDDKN
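AlphaScreen: HP1-beta (50 nM) preformed 30 min with biotin-H3(1-18)K9me3 peptide (50 nM) in PBS pH 7.4, 0.01% Tween-20. Compound added for 30 min at RT, then streptavidin donor/nickel chelate acceptor beads (10 ug/mL) for 30 min.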
PLK1 PBD block: PLK1 (human) polo-box domain binding inhibition. P53350. Plk1 PBD binding of FITC phosphopeptide, fluorescence polarization. Potency, µM, inactives show max response, negative = inhibition, usual class: inhibitors. 2.8% of 360,000 active. AID 720504; note: potency is the fitted concentration of half-maximal effect; series mostly up to about 57 µM; % is set by controls: 0 for no effect and ±100 for the full control effect; nearly all actives have a fitted effect of over 65% in size
BAZ2B block: blocks human BAZ2B | AlphaScreen BAZ2B-H3K14Ac peptide displacement | Potency, µM (highest dose often 114 µM), without a hit: at the top dose activity change, negative = inhibition, most hits filed as inhibitors | 4.4% of 360,000 active; note: potency is the fitted concentration of half-maximal effect; % is set by controls: 0 for no effect and ±100 for the full control effect; nearly all actives have a fitted effect of over 60% in size
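Inhibition is scored as reduced AlphaScreen emission. The BAZ2B/b-H3(5-23)K14Ac complex (50 nM each) in PBS pH 7.4, 0.01% Tween-20 meets compound (up to 110 uM) for 30 min at RT before bead addition.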
G9a block: blocks human histone lysine methyltransferase G9a; Potency, µM (highest dose often 102 µM), inactives show at the top dose activity, negative = inhibition, hits mostly inhibitors; G9a H3K9 monomethylation, AlphaScreen, 2 h; Q96KQ7; AID 504332; 8.8% of 350,000 active; note: potency is the fitted concentration of half-maximal effect; % is set by controls: 0 for no effect and ±100 for the full control effect; nearly all actives have a fitted effect of over 75% in size
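Quantitative HTS format: methyltransferase activity on a biotin-tagged H3K9 peptide is measured by AlphaScreen, using a rabbit anti-monomethyl-H3K9 antibody with streptavidin donor and anti-IgG acceptor beads. Final levels are 20 nM enzyme, 500 nM peptide, 20 uM SAM; 2 h RT.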
* marks the source's active call; other numbers are inactive results; ? = inconclusive; / = no result shown; ! = not confirmed by another sample; [ ] = another dose, or the depositor's remark. An excerpt weighted towards active compounds, which were near 12% of everything screened. Unless noted, calls come from the whole dose curve; as a rule, active = well fitted curve in the direction sought with a large enough effect; inconclusive = small, poorly fitted or top-dose-only effect, or another doubt; inactive = no such curve, though single readings can be large; an effect the other way counts as inactive or inconclusive.

SMILES | JMJD2A Tudor | PI5P4K alpha inh | HP1b binding inh | PLK1 PBD block | BAZ2B block | G9a block
Cc1ccccc1CNC(=O)c1oc2c(c1C)-c1nn(Cc3ccc(Cl)cc3)cc1CC2 | -26% | / | 9% | / | -24% | -28%[59 µM]
CCN1C(=NCCOC)N[C@@H](CCc2ccccc2)[C@H](C(=O)OC)[C@H]1C | 40µM* | -12 | 15% | -6% | 4% | 2%[12.7 µM]
CC1CCc2c(sc(NC(=O)COC(=O)C3CCCO3)c2C#N)C1 (stereo not drawn) | -10% | 5 | 34% | -1% | -13% | 26%
CCOc1ccc(NC(=O)CN(C)C(=O)C2=COCCO2)cc1OCC | -4% | -1 | 4% | -16% | -7% | 1%[59 µM]
COc1ccccc1N1CCN(Cc2nc3ccsc3c(=O)[nH]2)CC1 | 3.5µM* | -3 | 9% | 1% | -7% | -28%[59 µM]
Cc1ccc(C(=O)NCCc2nc3ccccc3[nH]2)cc1[N+](=O)[O-] | -20% | -9 | 12% | -11% | 1% | 0%
N=C(N)SCC1=CCS(=O)(=O)C1 | -10% | 0 | 46% | -5% | 0% | 9%
COc1ccc2sc(N(CCCN(C)C)C(=O)c3nc4ccccc4s3)nc2c1 | -23% | -30 | 5% | -14% | -9% | -46%
CN1C(=O)C(=O)/C(=C(/O)c2ccc(Br)cc2)C1c1cccc([N+](=O)[O-])c1 (stereo not drawn) | -25% | 0 | 10% | -12% | -9% | 50µM*
COc1ccc(-c2cc(OC(=O)c3cccc(Cl)c3)c3c(C)oc(C)c3c(=O)c2)cc1OC | ? | / | -17% | / | 50µM* | ?
CCOC(=O)c1sc(NC(=O)CNCc2ccccn2)c(C(=O)OCC)c1C | ? | -9 | 9% | -10% | 28µM* | /
COc1ccc(CN2CCC(N(CCc3ccccc3)Cc3ccccc3)CC2)c(OC)c1 | 3.2µM* | -8 | ? | -6% | 40µM* | ?
CO/N=C(\C(=O)N[C@@H]1C(=O)N2C(C(=O)O)=C(COC(C)=O)CS[C@@H]12)c1csc(N)n1 | / | / | / | / | / | -39%[12.7 µM]
CCOC(=O)c1ccc(-n2c(CC)nc3ccccc3c2=O)cc1 | / | / | / | / | -1% | 10%
Cc1ccc(NC(=O)Cn2cc(S(=O)(=O)NC(C)C)c(S(=O)(=O)NC(C)C)c2)cc1Cl | -10% | / | 22% | / | 2%[57.1 µM] | -10%[59 µM]
COc1ccc(NC(=O)CNCCC2=CCCCC2)cc1 | -16% | / | 1% | -7% | 7% | -5%[12.7 µM]
Cn1c(=O)c2c(ncn2CCN(CCO)Cc2ccccc2)n(C)c1=O | -8% | 1 | 16% | -7% | 5% | 40µM*
CC1=CC(=O)C(C(C)=Nc2cccc(Cl)c2)C(=O)O1 (stereo not drawn) | 0% | 2 | 22%[57 µM] | -5% | / | /
Cc1ccc(-c2nn(-c3ccccc3)cc2C2CC(c3ccccc3)=NN2C(=O)CCC(=O)O)cc1 (stereo not drawn) | -27% | 2 | 1% | ? | ? | /
CCCC1C(C#N)=C(N)Oc2n[nH]c(C(C)(C)C)c21 (stereo not drawn) | ? | -29 | -4% | 6.7µM* | -3% | ?
O=C(NCCc1ccccc1)N1c2ccccc2Sc2ccccc21 | ? | -6 | ? | 24µM* | 8% | 79%
c1ccc(CCNCCCOc2cccc3ccccc23)cc1 | 40µM* | 18 | -31% | -14% | -35% | -5%[12.7 µM]
Cc1ccc(NC(=O)CSc2nccn2Cc2ccco2)cc1Cl | ? | / | 0%[57 µM] | / | ? | -31%[59 µM]
CCCS(=O)(=O)c1c(S(=O)(=O)CCC)c2c(N)cccn2c1C(=O)c1ccc(Br)cc1 | ? | -13 | -6% | -2% | -39% | 11µM*
O=C(C[n+]1cccc2ccccc21)c1ccc(NC(=O)c2ccccc2)cc1 | -9% | -12 | 39% | 4% | -25% | 25µM*
SMILES | JMJD2A Tudor | PI5P4K alpha inh | HP1b binding inh | PLK1 PBD block | BAZ2B block | G9a block
COC(=O)C1=C(C)Nc2[nH]c(=S)[nH]c(=O)c2C1c1ccc(OC)cc1 (stereo not drawn) | ? | -15 | 14% | ? | ? | 8.9µM*
COc1ccccc1N(C(=O)c1snc(C(N)=O)c1N)C(C(=O)NC1CCCCC1)c1cccc(OC)c1OC (stereo not drawn) | -22% | 11 | 2% | -3% | -2% | -1%
O=C(Nc1ccc(Cl)cc1F)c1cc(S(=O)(=O)NC2CCCCCC2)ccc1F | -11% | / | 40% | / | 0% | 2%[59 µM]
CC(C)(C)c1cc(NC(=O)C2(C)CCN2C(=O)c2ccccc2CCc2ccccc2)no1 (stereo not drawn) | / | 11 | / | -2% | / | /
Cc1ccc(S(=O)(=O)N2CCC(c3nc(-c4cccs4)nc4ccccc34)CC2)cc1 | -8% | / | 12% | / | / | /
OCC(O)C1OC(c2ccco2)OC(CO)C1O (stereo not drawn) | -13% | 1 | 4% | -8% | / | /
NC(=O)c1sc2nc(-c3cccs3)ccc2c1N | -1% | -26 | 45% | ? | -21% | 35µM*
CCOC(=O)CCCCC(=O)c1[nH]c(=O)[nH]c1C[n+]1ccc(C)cc1 | -15% | 4 | 23% | 2% | ? | 45µM*
Cc1ccc(-c2nc3n(n2)Cc2ccccc2-3)cc1 | -14% | -20 | 9% | -19% | -2% | 22%[59 µM]
CCOC(=O)c1c(C)[nH]c(C(=O)CSc2nnc(Nc3ccccc3F)s2)c1C | -24% | -8 | 18% | 0% | -37% | 18µM*
CC(OC(=O)c1ccc(Br)c(S(=O)(=O)N2CCOCC2)c1)C(=O)NC1CCCCC1C (stereo not drawn) | -2% | -8 | 46% | -7% | -4% | ?
CC(C)(C)n1c(O)c2ccc(C(=O)N=NC(=O)c3ccccc3)cc2c1O | 0% | 2 | 42% | 0% | -27% | 37%
CC/C(=N\NC(=S)Nc1cc(C)ccc1C)c1ccc(OC(F)F)cc1 | ? | -1 | ? | 2% | ? | 3.2µM*
CCOC(=O)c1coc(CNC(=O)c2c(C)oc3c2CCCC3)c1 | -27% | 8 | -1% | -4% | ? | 56µM*
COc1ccc(C(=O)O/N=C(\N)c2ccccn2)cc1 | -5% | -71* | 35%[57 µM] | -14% | 5% | ?
CCN(C(=O)Cn1nc(Cc2ccncc2)c2ccccc2c1=O)c1cccc(Cl)c1 | -25% | / | 23% | / | -15% | -6%[59 µM]
Cc1cc(NC(=O)CS(=O)(=O)c2cn(Cc3cccc(F)c3)c3ccccc23)no1 | -29% | -9 | 5% | -9% | -35% | 14µM*
Cc1cc[n+](CC(=O)c2ccc(NC(=O)c3ccccc3)cc2)cc1 | -12% | 10 | 25% | 0% | 4% | ?
COc1ccc(C2C(=O)N(C3CCCCC3)CC(=O)N2CCc2ccc(OC)c(OC)c2)cc1 (stereo not drawn) | -21% | / | 4% | / | -3% | -5%[59 µM]
COc1ccccc1-n1c(-c2ccc(F)cc2)coc1=O | -11% | 22 | 3% | 5% | -22% | -33%
